# Source: PubChem BioAssay (EPA / NIEHS)
# The source made the active and inactive calls. How the source made its calls: active means hit-call score of the fitted dose curve at least 0.9, where 1 is the maximum; inactive means score below 0.9.
# Read-out: E-selectin (Homo sapiens) (UniProt P16581)
# Experiment: BSK_3C_Eselectin: BioMAP Diversity Plus: 3C Assay for Eselectin Biomarker Activity (AID 2283015);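 on outcome: cell surface E-selectin protein quantified by ELISA 24 h after dosing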
# Details: primary human endothelial cells (HUVEC); actives raise or lower the signal
# Procedure, shortened: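 ELISA read-out of E-selectin on endothelial monolayers after 24 h chemical treatment. Human umbilical vein primary cells served as the system, with DMSO defining baseline activity for bidirectional fitting.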
# Sequence of E-selectin (Homo sapiens) (P16581 whole entry, looked up): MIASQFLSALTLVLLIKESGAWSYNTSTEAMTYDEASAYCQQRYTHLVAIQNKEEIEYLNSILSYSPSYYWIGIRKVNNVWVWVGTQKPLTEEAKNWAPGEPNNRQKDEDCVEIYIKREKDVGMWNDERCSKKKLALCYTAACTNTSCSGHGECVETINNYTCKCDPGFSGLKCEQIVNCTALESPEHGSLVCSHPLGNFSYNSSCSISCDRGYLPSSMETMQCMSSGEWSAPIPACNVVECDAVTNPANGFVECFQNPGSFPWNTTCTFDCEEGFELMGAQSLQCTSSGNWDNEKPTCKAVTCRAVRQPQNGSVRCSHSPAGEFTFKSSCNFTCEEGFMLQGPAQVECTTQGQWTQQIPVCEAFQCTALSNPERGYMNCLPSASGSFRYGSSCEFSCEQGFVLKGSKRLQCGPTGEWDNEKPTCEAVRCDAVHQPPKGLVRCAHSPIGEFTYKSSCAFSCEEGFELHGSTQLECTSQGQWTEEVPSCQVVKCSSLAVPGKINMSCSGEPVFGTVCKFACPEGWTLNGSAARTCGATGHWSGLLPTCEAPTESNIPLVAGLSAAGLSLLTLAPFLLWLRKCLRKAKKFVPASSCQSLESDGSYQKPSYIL
SMILES,outcome,AC50
CC1=CC(C)C(C=O)C(C)C1 (centres undefined) (tested in a mixture with another compound),inactive,
CCCCN(CCO)CCO,inactive,
CCCCCCCC1CCCC1=O (centres undefined),,31.3 µM (active)
C=C(C)C(N)=O,inactive,
CCCCOCCOCCO,inactive,
CC(=O)OCC=C(C)CCC=C(C)CCC=C(C)C,inactive,
CCOC(=O)C=Cc1ccccc1,inactive,
CCOC(=O)CCCCCCCCC(=O)OCC,inactive,
c1ccc(OCCOc2ccccc2)cc1,inactive,
CCn1cc(C(=O)O)c(=O)c2ccc(C)nc21,inactive,
COc1ccccc1NC(=O)CC(C)=O,inactive,

# Read-out: Monocyte Chemoattractant Protein-1 (MCP1), CCL2 (gene 6347)
# Experiment: BSK_3C_MCP1: BioMAP Diversity Plus: 3C Assay for Monocyte Chemoattractant Protein-1 (MCP1) Biomarker Activity (AID 2283017)
# Details: primary human endothelial cells (HUVEC); actives raise or lower the signal
# Procedure, shortened: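 ELISA read-out of MCP-1 from human umbilical vein endothelial cell cultures harvested 24 h post-dosing. Gain or loss of signal was fitted relative to DMSO.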
SMILES,outcome,AC50
CC1=CC(C)C(C=O)C(C)C1 (centres undefined) (tested in a mixture with another compound),inactive,
CCCCN(CCO)CCO,inactive,
CCCCCCCC1CCCC1=O (centres undefined),,31.1 µM (active)
C=C(C)C(N)=O,inactive,
CCCCOCCOCCO,inactive,
CC(=O)OCC=C(C)CCC=C(C)CCC=C(C)C,inactive,
CCOC(=O)C=Cc1ccccc1,inactive,
CCOC(=O)CCCCCCCCC(=O)OCC,inactive,
c1ccc(OCCOc2ccccc2)cc1,inactive,
CCn1cc(C(=O)O)c(=O)c2ccc(C)nc21,inactive,
COc1ccccc1NC(=O)CC(C)=O,inactive,

# Read-out: Monocyte Chemoattractant Protein-1 (MCP1), CCL2 (gene 6347)
# Experiment: BSK_4H_MCP1: BioMAP Diversity Plus: 4H Assay for Monocyte Chemoattractant Protein-1 (MCP1) Biomarker Activity (AID 2283018)
# Details: primary human endothelial cells (HUVEC); actives raise or lower the signal
# Procedure, shortened: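 ELISA of MCP-1 (CCL2) 24 h after chemical dosing of HUVEC in the BioMAP 4H system. Gain or loss versus DMSO fitted; parallel SRB staining (560 nm) tracked overt cytotoxicity.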
SMILES,outcome,AC50
CC1=CC(C)C(C=O)C(C)C1 (centres undefined) (tested in a mixture with another compound),inactive,
CCCCN(CCO)CCO,inactive,
CCCCCCCC1CCCC1=O (centres undefined),inactive,
C=C(C)C(N)=O,inactive,
CCCCOCCOCCO,inactive,
CC(=O)OCC=C(C)CCC=C(C)CCC=C(C)C,,3.97 µM (active)
CCOC(=O)C=Cc1ccccc1,inactive,
CCOC(=O)CCCCCCCCC(=O)OCC,inactive,
c1ccc(OCCOc2ccccc2)cc1,inactive,
CCn1cc(C(=O)O)c(=O)c2ccc(C)nc21,inactive,
COc1ccccc1NC(=O)CC(C)=O,inactive,

# Read-out: Human Leukocyte Antigen - DR isotype (HLADR), HLA-DRA (gene 3122)
# Experiment: BSK_3C_HLADR: BioMAP Diversity Plus: 3C Assay for Human Leukocyte Antigen - DR isotype (HLADR) Biomarker Activity (AID 2283019);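 on outcome: ELISA of cell-surface HLA-DR on HUVEC 24 h after dosing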
# Details: primary human endothelial cells (HUVEC); actives raise or lower the signal
# Procedure, shortened: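 ELISA readout of surface HLA-DR on human umbilical vein endothelium, taken 24 h after chemical treatment. Gain- and loss-of-signal were both fitted relative to DMSO.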
SMILES,outcome,AC50
CC1=CC(C)C(C=O)C(C)C1 (centres undefined) (tested in a mixture with another compound),inactive,
CCCCN(CCO)CCO,inactive,
CCCCCCCC1CCCC1=O (centres undefined),,31.6 µM (active)
C=C(C)C(N)=O,inactive,
CCCCOCCOCCO,inactive,
CC(=O)OCC=C(C)CCC=C(C)CCC=C(C)C,inactive,
CCOC(=O)C=Cc1ccccc1,inactive,
CCOC(=O)CCCCCCCCC(=O)OCC,inactive,
c1ccc(OCCOc2ccccc2)cc1,inactive,
CCn1cc(C(=O)O)c(=O)c2ccc(C)nc21,inactive,
COc1ccccc1NC(=O)CC(C)=O,inactive,
